Laboratory results: PubChem BioAssay
The source made the active and inactive calls.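 Rule for the calls, unless noted: active = visually confirmed hit in the image check and inhibition above 20%; inconclusive = visually confirmed hit but inhibition not above 20%; inactive = no visual hit in the image check.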

test system: not listed separately; test: inhibitors of E-selectin induction by TNFa, primary screen, imaging, HUVEC, immunofluorescence, MLSMR starter and 10KST1 sets (AID 487); settings: HUVEC TNFalpha-induced E-selectin immunofluorescence imaging, at 2 µM; inhibition: stronger effect = higher value; nuclei count: measured here: cell number, toxicity;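 for inhibition: signal is fraction of cell area covered by stained E-selectin grains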;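 for nuclei count: 100% = median nuclei count of all wells on the same plate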

Compound | inhibition | nuclei count [%]
Cc1cc(C)cc(OCCCC(=O)O)c1 | -45% (inactive) | 94.2
c1ccc2c(c1)C(=Nn1cnnc1)c1ccccc1-2 | -107% (inactive) | 122
COc1ccc(C2C(C#N)=C(C)NC3=C2C(=O)CC(C)(C)C3)c(OC)c1 (stereo not given) | 31.4% (inactive) | 96
CCCN1CCN(CCCNC(=O)Cn2nc(-c3ccc(Cl)cc3)ccc2=O)CC1 | -205% (inactive) | 131
CCCN(CCC)c1nc2ccccc2n2c(C)nnc12 | -77.3% (inactive) | 102
COc1ccc(CC(=O)NCc2cccs2)cc1 | -83.1% (inactive) | 140
O=C1c2ccccc2C(O)(Cc2ccccc2)N1Cc1ccco1 (stereo not given) | -110% (inactive) | 131
Cc1[nH]c(=O)[nH]c(=O)c1S(=O)(=O)N(C)Cc1ccccc1 | -90.2% (inactive) | 110
COc1cccc(NC(=O)Cc2nnc(SCC(=O)c3ccccc3)n2C)c1 | -39.3% (inactive) | 91.8
COc1cccc(N2CCN(CC(=O)NCc3cccs3)CC2)c1 | 24.5% (inactive) | 99.5
CCN(c1cccc(C)c1)S(=O)(=O)c1ccc2[nH]c(=O)c(=O)[nH]c2c1 | -8.3% (inactive) | 98
COc1ccccc1CN(Cc1nc2ccccc2c(=O)[nH]1)C(=O)Nc1ccccc1 | -68.2% (inactive) | 134
Cc1ccccc1-c1nc(CN2CCC(C(=O)NCc3cccnc3)CC2)c(C)o1 | -149% (inactive) | 119
CC1(C)NC(=O)N(CNc2cc(Cl)ccc2Cl)C1=O | 0.8% (inactive) | 96.7
CCS(=O)(=O)c1ccc(S(=O)(=O)CC)s1 | 10.5% (inactive) | 82.3
O=C(O)C1CCCN1C(=O)Nc1ccc(F)cc1 (stereo not given) | -32.7% (inactive) | 98.5
COCC(=O)N(Cc1ccc(OC)cc1)Cc1nc2ccccc2c(=O)[nH]1 | -57.4% (inactive) | 117
COc1ccc(OCc2cccc(C(=O)O)c2)cc1 | 20.3% (inactive) | 111
Cc1nc2ccccc2c(=O)n1/N=C/c1ccncc1 | -2.9% (inactive) | 92.1
C=C(c1cccc2ccccc12)P(=O)(O)O | 18.6% (inactive) | 99.8

Compound | inhibition | nuclei count [%]
COc1ccc(-c2cc3nc4n(c(=O)c3s2)CCC4)cc1 | -96.4% (inactive) | 139
CCCC(CCC)n1[nH]c(=O)c2c(C)cc(C)nc21 | -29.5% (inactive) | 114
CCOC(=O)CS(=O)(=O)c1nc(-c2ccccc2)cc(C(F)(F)F)n1 | -15.5% (inactive) | 116
Cc1n[nH]c(C)c1S(=O)(=O)N1CCCCCC1 | -12.3% (inactive) | 110
CCN(CCO)C1CC(=O)N(c2ccccc2C)C1=O (stereo not given) | -126% (inactive) | 145
Nc1nc2sc3c(c2c(=O)s1)CCCC3 | 18.8% (inactive) | 90.7
CCOC(=O)c1[nH]c(C)c(C(=O)N(C)C)c1C | -68% (inactive) | 106
Cc1cc(C)n(-c2nc3ccccc3c(=O)n2OCCOc2ccccc2)n1 | -17.9% (inactive) | 94.2
C/C(NC1CCCC1)=C(/C#N)C(N)=O | -38.9% (inactive) | 144
CCOc1ccc(C(=O)N(Cc2ccc(N(C)C)cc2)C2CCS(=O)(=O)C2)cc1 (stereo not given) | -56.2% (inactive) | 96.7
Cc1ccc(NC(=O)Cn2cccc2)cc1Cl | -4.1% (inactive) | 103
NC(=O)c1sc2nc(N3CCCCC3)c3c(c2c1N)CCCC3 | 26.5% (inactive) | 111
O=C(Nc1nc(-c2ccc(S(=O)(=O)N3CCCCCC3)cc2)cs1)c1cccs1 | -30.6% (inactive) | 122
Cc1ccc2ncnc(NCCCN3CCOCC3)c2c1 | -25.5% (inactive) | 115
CCOC(=O)c1cc2c(=O)n3cccc(C)c3nc2n(Cc2ccco2)c1=NC(=O)c1cccnc1 | -59.3% (inactive) | 112
O=S(=O)(c1ccc2c(c1)OCCO2)N(Cc1ccc(F)cc1)Cc1nnc(-c2cccs2)o1 | -14.4% (inactive) | 119
COc1ccccc1-n1c(SCC(N)=O)nnc1-c1ccccc1 | -0.4% (inactive) | 80.6
CCCNC(=O)c1c(N)n(-c2cc(OC)cc(OC)c2)c2nc3ccccc3nc12 | -89.1% (inactive) | 135
COc1cc(C2c3c(oc4c(C)cc(C)cc4c3=O)C(=O)N2Cc2cccnc2)cc(OC)c1OC (stereo not given) | -4.3% (inactive) | 97.5
O=C(c1cc(-c2ccco2)nn1-c1cccc(Cl)c1)N1CCCCC1 | 1.9% (inactive) | 100

target: Voltage-gated potassium channel subunit beta-2 (Rattus norvegicus) (UniProt P62483); test: KvBeta enzyme negative modulators, primary screen, biochemical, NADPH fluorescence (AID 622;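 active = fluorescence slope higher than the sample average by over 3 SD, cut at about -0.22 in these data, passing the limit was not always enough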;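 note: slope of raw intensity against log time taken from 70 to 1610 s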); settings: recombinant KvBeta, 4-cyanobenzaldehyde reduction, at 10 µM, stronger effect = higher value
Sequence (P62483 whole entry, looked up): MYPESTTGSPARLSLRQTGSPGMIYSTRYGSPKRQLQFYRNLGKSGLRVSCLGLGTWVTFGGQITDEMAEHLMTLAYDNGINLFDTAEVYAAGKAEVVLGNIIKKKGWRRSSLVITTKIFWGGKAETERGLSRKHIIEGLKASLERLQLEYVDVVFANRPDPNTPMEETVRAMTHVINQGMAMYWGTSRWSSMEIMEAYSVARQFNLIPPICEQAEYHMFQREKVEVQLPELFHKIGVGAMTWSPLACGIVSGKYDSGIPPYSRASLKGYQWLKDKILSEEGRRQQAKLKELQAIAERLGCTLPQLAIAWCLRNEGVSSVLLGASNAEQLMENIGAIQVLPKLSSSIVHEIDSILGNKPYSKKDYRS

Compound | fluorescence slope
Cc1cc(C)cc(OCCCC(=O)O)c1 | -0.531 (inactive)
c1ccc2c(c1)C(=Nn1cnnc1)c1ccccc1-2 | -0.448 (inactive)
COc1ccc(C2C(C#N)=C(C)NC3=C2C(=O)CC(C)(C)C3)c(OC)c1 (stereo not given) | -0.463 (inactive)
CCCN1CCN(CCCNC(=O)Cn2nc(-c3ccc(Cl)cc3)ccc2=O)CC1 | -0.552 (inactive)
CCCN(CCC)c1nc2ccccc2n2c(C)nnc12 | -0.461 (inactive)
COc1ccc(CC(=O)NCc2cccs2)cc1 | -0.399 (inactive)
O=C1c2ccccc2C(O)(Cc2ccccc2)N1Cc1ccco1 (stereo not given) | -0.554 (inactive)
Cc1[nH]c(=O)[nH]c(=O)c1S(=O)(=O)N(C)Cc1ccccc1 | -0.491 (inactive)
COc1cccc(NC(=O)Cc2nnc(SCC(=O)c3ccccc3)n2C)c1 | -0.5 (inactive)
COc1cccc(N2CCN(CC(=O)NCc3cccs3)CC2)c1 | -0.318 (inactive)
CCN(c1cccc(C)c1)S(=O)(=O)c1ccc2[nH]c(=O)c(=O)[nH]c2c1 | -0.514 (inactive)
COc1ccccc1CN(Cc1nc2ccccc2c(=O)[nH]1)C(=O)Nc1ccccc1 | -0.49 (inactive)
Cc1ccccc1-c1nc(CN2CCC(C(=O)NCc3cccnc3)CC2)c(C)o1 | -0.476 (inactive)
CC1(C)NC(=O)N(CNc2cc(Cl)ccc2Cl)C1=O | -0.435 (inactive)
CCS(=O)(=O)c1ccc(S(=O)(=O)CC)s1 | -0.584 (inactive)
O=C(O)C1CCCN1C(=O)Nc1ccc(F)cc1 (stereo not given) | -0.301 (inactive)
COCC(=O)N(Cc1ccc(OC)cc1)Cc1nc2ccccc2c(=O)[nH]1 | -0.572 (inactive)
COc1ccc(OCc2cccc(C(=O)O)c2)cc1 | -0.511 (inactive)
Cc1nc2ccccc2c(=O)n1/N=C/c1ccncc1 | -0.526 (inactive)
C=C(c1cccc2ccccc12)P(=O)(O)O | -0.493 (inactive)

Compound | fluorescence slope
COc1ccc(-c2cc3nc4n(c(=O)c3s2)CCC4)cc1 | -0.467 (inactive)
CCCC(CCC)n1[nH]c(=O)c2c(C)cc(C)nc21 | -0.47 (inactive)
CCOC(=O)CS(=O)(=O)c1nc(-c2ccccc2)cc(C(F)(F)F)n1 | -0.462 (inactive)
Cc1n[nH]c(C)c1S(=O)(=O)N1CCCCCC1 | -0.488 (inactive)
CCN(CCO)C1CC(=O)N(c2ccccc2C)C1=O (stereo not given) | -0.321 (inactive)
Nc1nc2sc3c(c2c(=O)s1)CCCC3 | -0.525 (inactive)
CCOC(=O)c1[nH]c(C)c(C(=O)N(C)C)c1C | -0.465 (inactive)
Cc1cc(C)n(-c2nc3ccccc3c(=O)n2OCCOc2ccccc2)n1 | -0.453 (inactive)
C/C(NC1CCCC1)=C(/C#N)C(N)=O | -0.583 (inactive)
CCOc1ccc(C(=O)N(Cc2ccc(N(C)C)cc2)C2CCS(=O)(=O)C2)cc1 (stereo not given) | -0.618 (inactive)
Cc1ccc(NC(=O)Cn2cccc2)cc1Cl | -0.324 (inactive)
NC(=O)c1sc2nc(N3CCCCC3)c3c(c2c1N)CCCC3 | 1.5e-14 (active)
O=C(Nc1nc(-c2ccc(S(=O)(=O)N3CCCCCC3)cc2)cs1)c1cccs1 | -0.53 (inactive)
Cc1ccc2ncnc(NCCCN3CCOCC3)c2c1 | -0.484 (inactive)
CCOC(=O)c1cc2c(=O)n3cccc(C)c3nc2n(Cc2ccco2)c1=NC(=O)c1cccnc1 | -0.439 (inactive)
O=S(=O)(c1ccc2c(c1)OCCO2)N(Cc1ccc(F)cc1)Cc1nnc(-c2cccs2)o1 | -0.543 (inactive)
COc1ccccc1-n1c(SCC(N)=O)nnc1-c1ccccc1 | -0.484 (inactive)
CCCNC(=O)c1c(N)n(-c2cc(OC)cc(OC)c2)c2nc3ccccc3nc12 | -0.367 (inactive)
COc1cc(C2c3c(oc4c(C)cc(C)cc4c3=O)C(=O)N2Cc2cccnc2)cc(OC)c1OC (stereo not given) | -0.552 (inactive)
O=C(c1cc(-c2ccco2)nn1-c1cccc(Cl)c1)N1CCCCC1 | -0.588 (inactive)
